Measured values reported in PubChem BioAssay.

Molecular target: Follistatin (Homo sapiens) (UniProt P19883)
Assay: follistatin binders on small-molecule microarrays, primary screen, biochemical, small-molecule microarray, 635/667 nm fluorescence (AID 1132)
Conditions: FST binding, 635 nm fluorescence, higher = more signal

Follistatin (Homo sapiens), sequence (P19883 whole entry, looked up): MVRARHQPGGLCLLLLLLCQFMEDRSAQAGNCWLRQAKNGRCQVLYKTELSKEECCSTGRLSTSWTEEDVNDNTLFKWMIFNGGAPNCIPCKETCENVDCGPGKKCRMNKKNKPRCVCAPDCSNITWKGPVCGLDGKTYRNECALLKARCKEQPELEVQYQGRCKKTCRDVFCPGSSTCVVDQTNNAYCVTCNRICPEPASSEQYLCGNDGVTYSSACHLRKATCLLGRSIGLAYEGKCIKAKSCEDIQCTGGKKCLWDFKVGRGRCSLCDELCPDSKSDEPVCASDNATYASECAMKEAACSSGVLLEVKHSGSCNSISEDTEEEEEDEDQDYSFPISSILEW

| SMILES | composite z-score |
| --- | --- |
| CC(C)c1ccc(NN2C(C(O)c3c(F)cccc3Cl)C=CC3C(=O)N(c4ccccc4)C(=O)C32)cc1 (stereo not given) | 1.02 |
| CC(C)(C)OC(=O)CC[C@@]1(C(=O)O)N=C(c2ccc(OCCCO)cc2)O[C@@H]1c1ccccc1N=[N+]=[N-] | 0.589 |
| COC(=O)C[C@@H]1C[C@H](C)[C@]2(O1)C(=O)N(Cc1ccccc1)c1ccc(NC(C)=O)cc12 | 0.431 |
| COCC1=C2[C@@H](CCc3ccccc3)OB(O)C[C@@H]2[C@@H]2C(=O)N(Cc3ccccc3)C(=O)[C@@H]2C1 | 0.193 |
| C=CCOC(=O)[C@@H]1[C@H]2C(=O)O[C@H](c3ccccc3)[C@H](c3ccccc3)N2[C@H](c2ccc(OCCOC(=O)[C@@H]3C[C@@H]4C(=O)NCC(=O)N4[C@@H]3c3cccc(OCCO)c3)cc2)[C@@]12C(=O)Nc1ccc(I)cc12 | 1.32 |
| C=CCC(OC(C)=O)[C@@H]1[C@@H](N(Cc2cccc3ccccc23)C(=O)c2ccc(C)cc2)c2cc(OCCCO)ccc2N1C(=O)Cc1ccc(OC)cc1 (stereo not given in full) | 0.695 |
| O=C1OCCC=C[C@H]2OC34C=CCN(Cc5ccccc5)C(=O)[C@H]3N(CCCCCO)C(=O)[C@@H]4C12 (stereo not given in full) | -0.618 |
| O=C(OCCF)C1=CCC(c2cccc(Cl)c2)O1 (stereo not given) | 0.134 |
| [N-]=[N+]=NCc1ccccc1[C@@H]1OC(c2ccc(OCCCO)cc2)=N[C@]1(Cc1ccccc1)C(=O)N1CCCCC1 | 1.41 |
| Cc1cc(C)c(C(O)C2C=CC3C(=O)N(c4ccccc4)C(=O)C3N2Nc2ccc(C#N)cc2)c(C)c1 (stereo not given) | 0.509 |
| C=C[C@@H](COC(C)=O)N(Cc1ccccc1[N+](=O)[O-])S(=O)(=O)c1ccc(Br)cc1 | 1.42 |
| COc1ccc(C#Cc2ccc3c(c2)[C@]2(C(=O)N3)[C@H](c3ccc(O)cc3)N3[C@H](c4ccccc4)[C@H](c4ccccc4)OC(=O)[C@H]3[C@@H]2C(=O)NC[C@H](O)c2ccccc2)cc1 | 1.03 |
| C=CCNC(=O)[C@@H]1[C@H]2C(=O)O[C@H](c3ccccc3)[C@H](c3ccccc3)N2[C@H](c2ccccc2OCCO)[C@@]12C(=O)Nc1ccc(C#CC3=CCCCC3)cc12 | 1.21 |
| [N-]=[N+]=NCc1ccccc1[C@@H]1OC(c2ccc(OCCCO)cc2)=N[C@]1(Cc1ccccc1N=[N+]=[N-])C(=O)NCc1ccccc1 | 1.28 |
| COCCOC(=O)N1C(=O)[C@@]2(c3cc(C#CCCO)ccc31)[C@H](c1ccccc1OCCO)N1[C@H](c3ccccc3)[C@H](c3ccccc3)OC(=O)[C@H]1[C@@H]2C(=O)N1CCN(c2ncccn2)CC1 | 1.32 |
| CCCCC=C[C@@H](NC(=O)c1ccc(C(=O)OC)cc1)c1ccccc1 | 0.293 |
| CC(C)NC(=O)[C@@H]1c2ccccc2C(=O)N(Cc2ccccc2Cl)[C@H]1c1ccc(CO)cc1 | -0.555 |
| COc1cc2c(cc1OC)CN(C(=O)[C@@H]1[C@H]3C(=O)O[C@H](c4ccccc4)[C@H](c4ccccc4)N3[C@H](c3ccccc3OCCO)[C@@]13C(=O)Nc1ccc(C#CCNC(N)=O)cc13)CC2 | 0.741 |

| SMILES | composite z-score |
| --- | --- |
| O=C1C=CC(=O)[C@@H]2CC(COc3ccccc3)=C3[C@@H](CCc4ccccc4)OB(O)C[C@@H]3[C@H]12 | 1.08 |
| O=C(NCc1ccccc1)[C@]1(CCS(=O)(=O)c2ccccc2)N=C(c2ccc(OCCCO)cc2)O[C@@H]1c1ccccc1 | 0.919 |
| COc1ccc(C#Cc2ccc3c(c2)[C@]2(C(=O)N3)[C@H](C(=O)NC[C@H](O)c3ccccc3)[C@H]3C(=O)O[C@H](c4ccccc4)[C@H](c4ccccc4)N3[C@@H]2c2ccc(OCCO)cc2)cc1 | 1.36 |
| CCOc1cc(C(O)C2C=CC3C(=O)N(c4ccccc4)C(=O)C3N2Nc2ccc([N+](=O)[O-])cc2)ccc1O (stereo not given) | 0.165 |
| [N-]=[N+]=NCc1ccccc1C[C@]1(C(=O)NCCN2CCOCC2)N=C(c2ccc(OCCCO)cc2)O[C@H]1c1ccccc1N=[N+]=[N-] | 0.714 |
| C=C[C@@H](COC(C)=O)N(Cc1ccc([N+](=O)[O-])cc1)S(=O)(=O)c1ccc(Br)cc1 | 0.631 |
| COc1ccc(CCNC(=O)[C@@]2(c3ccc([N+](=O)[O-])cc3)CC(=O)N(CC34CC5CC(CC(C5)C3)C4)[C@@H]2c2ccc(CO)cc2)cc1 | 1.41 |
| COCC(=C=CC[C@H](O)c1ccc(OCCO)cc1)C[C@H](O)c1cc(Cl)cc(Cl)c1O | 1.38 |
| CO[C@H]1O[C@H](CO)[C@@H](OC(=O)Nc2ccc3c(c2)OCO3)[C@H](OC(=O)Nc2ccccc2)[C@H]1OC(=O)Nc1ccccc1 | 1.32 |
| COc1ccc(C(O)C2C=CC3C(=O)N(c4ccccc4)C(=O)C3N2Nc2ccc([N+](=O)[O-])cc2)cc1OCc1ccccc1 (stereo not given) | 0.508 |
| [N-]=[N+]=NCc1ccccc1C[C@]1(C(=O)NCC(O)CO)N=C(c2ccc(OCCCO)cc2)O[C@H]1c1ccccc1N=[N+]=[N-] (stereo not given in full) | -0.181 |
| CCOC(=O)C[C@H]1[C@H](OC(=O)Cc2ccc3c(c2)OCO3)[C@@H](NC(=O)c2ccc(-c3ccccc3)cc2)c2cc(OCCCO)ccc2N1C(=O)c1ccccc1 | 0.526 |
| CS(=O)(=O)CCOC(=O)C1=CC(CCCO)=CC(c2cccs2)N(Cc2cc3c(cc2Br)OCO3)C=C1C(=O)OCCS(C)(=O)=O (stereo not given) | 1.28 |
| COc1ccc([Si](C)(C)[C@H]2[C@H](CC(=O)N(CCO)Cc3ccccc3)O[C@@]3(C(=O)N(Cc4cccc(N5CCC5=O)c4)c4ccccc43)[C@@H]2C)cc1 | 1.12 |
| COc1cccc(C(=O)O[C@H]2CC[C@]3(C)C4=C(CCC3C2(C)C)[C@]2(C)CC[C@H]([C@H](C)CCCC(C)C)[C@@]2(C)CC4)c1 (stereo not given in full) | 0.649 |
| CC(C)NC(=O)[C@@H]1c2ccccc2C(=O)N(Cc2ccccc2)[C@H]1c1ccc(CO)cc1 | -0.797 |
| COc1ccc([Si](C)(C)[C@@H]2[C@@H](CC(=O)N(CCO)Cc3ccccc3)O[C@]3(C(=O)N(C)c4ccccc43)[C@H]2C)cc1 | 1.44 |
